Screening results deposited in PubChem BioAssay by National Center for Advancing Translational Sciences (NCATS).
Vaccinia Venus: qHTS for Stage-Specific Inhibitors of Vaccinia Orthopoxvirus: Venus Reporter Primary qHTS; Potency, µM (highest dose often 36.5 µM), without a hit: at the top dose activity change, negative = inhibition, most hits filed as inhibitors; AID 720580, 2013; actives 0.46% (n = 330,000); Vaccinia virus Venus reporter expression, fluorescence; calls by dose curve; tested in A549 cells; note: potency is the fitted concentration of half-maximal effect; % is set by controls: 0 for no effect and ±100 for the full control effect; nearly all actives have a fitted effect of over 30% in size
NS1 inh: qHTS Assay for Inhibitors of Influenza NS1 Protein Function; actives 0.4% (n = 270,000); AID 2326, 2010; Potency, µM (doses to about 46.1 µM), without a hit: at the top dose activity, positive = more growth; calls by dose curve; note: potency is the fitted concentration of half-maximal effect; actives are rising curves; nearly all actives have a fitted effect of over 50% in size
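A cell-based growth assay was used: compounds that relieve NS1-induced slow growth of budding yeast raise OD600. Assay medium was yeast nitrogen base with ammonium sulphate and -URA supplement, pH 6.0, with 2% galactose.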
HCV inh: qHTS Assay for Inhibitors of Hepatitis C Virus (HCV); Huh7.5.1 HCVcc-Cre infection, luciferase reporter, 44 h; Potency, µM (titrated, usually from 41.8 µM), inactives show at the top dose activity change, negative = inhibition, most hits filed as inhibitors; actives 3.4% (n = 340,000); AID 651820, 2012; note: potency is the fitted concentration of half-maximal effect; % is set by controls: 0 for no effect and ±100 for the full control effect
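Cells seeded at 1,000/well and cultured 4 h, then compounds added followed by HCVcc-Cre virus (~0.5 moi). After 44 h further culture, luciferase substrate was added, plates held 15 min at room temperature, and luminescence read for 15 sec.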
Pf growth 48h: Primary qHTS for delayed death inhibitors of the malarial parasite plastid, 48 hour incubation. actives 5.9% (n = 310,000). P. falciparum luciferase growth in erythrocytes, 48 h. AID 504832, 2011. Potency, µM (titrated, usually from 28.7 µM), for the others: top-dose activity change, negative = inhibition, hits mostly inhibitors; note: potency is the fitted concentration of half-maximal effect; % is set by controls: 0 for no effect and ±100 for the full control effect
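Luciferase-expressing P. falciparum in infected erythrocytes (2% hematocrit, 0.1% parasitemia final) in RPMI 1640/0.5% Albumax were exposed to compound for 48 hours at 37 C, 5% CO2; growth read as luminescence.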
VACV mCherry inh: qHTS for Stage-Specific Inhibitors of Vaccinia Orthopoxvirus: mCherry Reporter Primary qHTS. Vaccinia virus mCherry reporter infection, fluorescence. Potency, µM (doses to about 36.5 µM), inactives show at the highest dose activity change, negative = inhibition, hits mostly inhibitors. actives 0.63% (n = 310,000); calls by dose curve; tested in A549 cells; note: potency is the fitted concentration of half-maximal effect; % is set by controls: 0 for no effect and ±100 for the full control effect; nearly all actives have a fitted effect of over 35% in size
Pf growth 96h: Primary qHTS for delayed death inhibitors of the malarial parasite plastid, 96 hour incubation; AID 504834, 2011; actives 6.9% (n = 320,000); P. falciparum luciferase reporter growth, 96 h; Potency, µM (top dose mostly 28.7 µM), inactives show at the highest dose activity change, negative = inhibition, hits mostly inhibitors; note: potency is the fitted concentration of half-maximal effect; % is set by controls: 0 for no effect and ±100 for the full control effect
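Two parasite generations (96 h, 37 C, 5% CO2) of compound exposure in infected erythrocytes (0.05% parasitemia, 2% hematocrit). Luciferase-reporter P. falciparum; decreased luminescence indicates inhibited growth, aimed at apicoplast-acting delayed death.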
Flu NS1 inh: Assay for Inhibitors of Influenza NS1 Protein Function: Hit Validation. 1,400 tested, under 10 active. activity change, negative = inhibition, % at 32.9 µM. influenza NS1 function cell assay, 15-point titration. shares compounds with NS1 inh; calls by dose curve; note: 0% is about no effect
The depositor's hits bear a star; i = inactive; ? = inconclusive; / = no result shown; [ ] = remark or other dose. Compounds with a hit are over-represented: about 11% of the library has one in this group of screens. Unless noted, calls come from the whole dose curve; as a rule, active = well fitted inhibition curve with a large enough effect; inconclusive = small, poorly fitted or top-dose-only effect, or another doubt; inactive = no such curve, though single readings can be large or run the other way.

SMILES	Vaccinia Venus	NS1 inh	HCV inh	Pf growth 48h	VACV mCherry inh	Pf growth 96h	Flu NS1 inh
CNC(=S)N1N=C(c2ccc(Br)cc2)CC1c1ccc(OC)cc1 (stereo unspecified)	-18%	22µM*	10µM*	-27%	-27%	10µM*	-32
CCOC(=O)C1=C(N)OC2=C(C(=O)CC(C)(C)C2)C1c1ccccc1OCC#N (stereo unspecified)	/	-25%	18%	-11%	/	/	/
COc1ccc(-n2nc(C(=O)NCC(=O)Nc3ccccn3)c3ccccc3c2=O)cc1	/	6%	?	31%	/	34%	/
COc1ccccc1NC(C)C(=O)N/N=C/c1ccccc1OCc1cccc(Br)c1 (stereo unspecified)	-6%	16µM*	?	-5%	-17%	54%	-13
CCOP(=O)(OCC)c1nc(-c2ccc(OC)cc2)oc1N1CCOCC1	16%	-3%	-7%	-11%	-15%	-3%	/
CCOc1ccccc1N1C(=O)NC(=O)/C(=C/c2ccc3c4c(cccc24)CC3)C1=O	-11%	6%	16%	40%	/	?	/
O=C(NN=C1CCCCCC1)c1cn(-c2ccccc2)nc1-c1ccccc1	-24%	14µM*	2%	6%	?	-8%	32
COc1cccc(C2=NOC(C(=O)Nc3cccc(C(C)=O)c3)C2)c1 (stereo unspecified)	-5%	2.8µM*	/	-6%	-13%	7%	0
Cc1ccc2cc(CN(CCCN3CCOCC3)C(=O)NC3CCCCC3)c(=O)[nH]c2c1C	/	-3%	20%	?	/	20%	/
O=C(NCC1CCCO1)c1ccc(Oc2ccc([N+](=O)[O-])cc2Cl)cc1 (stereo unspecified)	-5%	-35%	34%	-3%	-11%	35%[1.15 µM]	/
CCN(CC)CCCNC(=O)CCCn1c(=O)[nH]c2ccc(Br)cc2c1=O	-2%	/	/	/	-5%	/	/
CN(C)C(=O)Oc1ccc2oc(=O)cc(-c3cc4ccccc4o3)c2c1	/	?	11µM*	14%	/	6%	-4
CCN1CCN(C(=O)C2CCN(S(=O)(=O)c3ccc(Br)cc3)CC2)CC1	-11%	-11%	1%	0%	i	?	/
Cn1c(=O)cc(OCC(=O)NCCCN2CCN(Cc3ccccc3)CC2)c2ccccc21	/	11µM*	-12%	?	/	?	-8
CCc1ccc(-n2nc3ccc(NC(=O)c4ccc5c(c4)OCO5)cc3n2)cc1	/	3%	-17%	/	/	22%	/
CCc1ccc(N2C(=O)NC(=O)/C(=C\C=C\c3ccco3)C2=O)cc1	/	11µM*	?	20%	/	-1%	11
CN1CCN(C2=C(Cl)C(=O)C(c3cnc(N4CCCCC4)s3)=C(Cl)C2=O)CC1	72%	7%	-27%	48%	14%	25%	/
O=C(NCc1ccccc1)C1=C[C@H](c2csc3ccccc23)C[C@H](OCCCCO)O1	?	2%	-40%	?	-24%	?	/
CN(C)c1ccc(-c2cccc(C3CC=CC4C3C(=O)N(Cc3ccccc3)C4c3ccc(C(F)(F)F)cc3)c2)cc1 (stereo unspecified)	-13%	2%	9%	?	-5%	?	/
CC1(C)C(=O)C2(C(=O)NCc3ccccc3)CCC1C2 (stereo unspecified)	-19%	20µM*	30%	0%	-1%	/	1
COc1ccc(Cn2c(=O)c3cccnc3n(Cc3cccc(F)c3)c2=O)cc1	6%	/	/	/	-14%	/	/
O=C(N/N=C/c1ccc(Sc2nc3ccccc3[nH]2)o1)c1ccncc1	-9%	-9%	10%	1%	-2%	-20%	/
COC(=O)c1ccccc1OCCCCN1CC(C)OC(C)C1 (stereo unspecified)	-9%	4%	4%	35%	i	7%	/
CCOC(=O)Cn1c(N2CCCCCC2)nc2c1c(=O)[nH]c(=O)n2C	-4%	1%	-2%	/	/	-10%	/
NC(=O)c1ccsc1NC(=O)C1CCCN1S(=O)(=O)c1ccc(Cl)cc1 (stereo unspecified)	/	8.9µM*	17%	?	/	/	-24
SMILES	Vaccinia Venus	NS1 inh	HCV inh	Pf growth 48h	VACV mCherry inh	Pf growth 96h	Flu NS1 inh
COc1cccc(N2CCN(C(=O)c3ccc(Cl)c(S(=O)(=O)N4CCCCCC4)c3)CC2)c1	-9%	/	/	/	i	/	/
CCCOc1ccc(C2NC(=S)NC(c3ccccc3)=C2C(=O)Nc2ccc(C)cc2)cc1OC (stereo unspecified)	-23%	13µM*	?	2.6µM*	-10%	-21%	0
Cc1ccc(-n2ncc(C(=O)N3CCN(c4cc(Cl)ccc4C)CC3)c2C2CCN(C(=O)OC(C)(C)C)CC2)cc1	-22%	/	/	/	-13%	/	/
CC(C)Cc1nc2oc3c(N4CCN(CCO)CC4)ncnc3c2c2c1CCCC2	-8%	-51%	?	?	i	?	/
Cc1ccc(-n2c3c(cc(C(=O)NCc4ccco4)c2=O)C(=O)CC(C)(C)C3)cc1	12%	1.1µM*	15%	?	0%	0.47µM*	-8
O=C(CSc1nnnn1-c1ccccc1)CC(=O)Nc1ccc(Cl)cc1	-29%	2.5µM*	-3%	-40%	/	-8%	10
COc1cc(OC)c(OC)cc1/C=N/Nc1ccc(Cl)nn1	-6%	-2%	-27%	-12%	9%	-29%	/
CCn1c(-c2ccccc2Cl)nn(CC(=O)NCCc2ccccc2)c1=S	-10%	-3%	-1%	-26%	i	?	/
Cc1cc(C)nc(N/N=C/c2ccccc2OCc2cccc(Br)c2)n1	-24%	-33%	?	1%	-25%	?	/
CCOc1cc(/C=C2\N=C(C)OC2=O)cc(Br)c1OCC(=O)OC	-9%	?	3%	?	-14%	?	-35
CN(Cc1ccccc1)C(=O)COC(=O)c1ccccc1NS(=O)(=O)c1cccc(N)c1	-6%	22µM*	-2%	?	-21%	-90%	1
O=[N+]([O-])c1ccc(N/N=C/c2cn(-c3ccccc3)nc2-c2ccccc2)cc1	-10%	?	5%	13µM*	-14%	4.7µM*	1
COc1ccc(CC(=O)NCC(c2cccs2)S(=O)(=O)c2ccc(F)cc2)cc1 (stereo unspecified)	-9%	/	/	/	-11%	/	/
Cc1ccc(C)c(NC(=O)c2ncn[nH]2)c1	-5%	7%	9%	2%	-10%	-9%	/
Cc1ccc(-n2c(SCC(N)=O)nc3c(c2=O)C2(CCCC2)Cc2ccccc2-3)cc1	-24%	?	-29%	22%	i	43%	/
CCCNC(=O)N1CCN(C(c2ccccc2)c2ccccc2)CC1	/	-8%	-4%	?	/	303%	/
COc1ccc2[nH]c3c(c2c1)CCNC3	-23%	18µM*	-20%	5%	-14%	42%	13
O=C(NCCSc1c(-c2ccc(Cl)cc2)[nH]c2ccccc12)c1ccc(S(=O)(=O)N2CCOCC2)cc1	-22%	/	/	/	-1%	/	/
